# An excerpt weighted towards active compounds, which were near 8.7% of everything screened.
# G9a block = blocks human histone lysine methyltransferase G9a | Q96KQ7 | G9a H3K9 monomethylation, AlphaScreen, 2 h | Potency, µM (titrated, usually from 102 µM), inactives show top-dose activity, negative = inhibition, hits mostly inhibitors | actives 8.8% (n = 350,000); further: on the % scale 0 is the no-effect control and ±100 the full control effect; nearly all actives have a fitted effect of over 75% in size
# Target sequence (Q96KQ7 913-1193 limits assumed): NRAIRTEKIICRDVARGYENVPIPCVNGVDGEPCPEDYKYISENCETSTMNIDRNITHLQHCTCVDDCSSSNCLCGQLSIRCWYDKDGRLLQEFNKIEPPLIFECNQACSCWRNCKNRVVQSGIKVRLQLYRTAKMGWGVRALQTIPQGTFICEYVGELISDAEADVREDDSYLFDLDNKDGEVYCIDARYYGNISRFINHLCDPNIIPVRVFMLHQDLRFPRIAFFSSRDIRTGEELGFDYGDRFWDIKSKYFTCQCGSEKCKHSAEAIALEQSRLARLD
#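 AlphaScreen detection with an anti-monomethyl H3K9 antibody quantified product after a 2 h room-temperature reaction containing 500 nM biotinylated H3K9 peptide, 20 µM SAM and 20 nM enzyme, which had been preincubated 15 min with compound.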
# HP1b chromo inh = HP1-beta chromodomain-methylated histone interaction inhibition; actives 0.56% (n = 390,000); AID 540317; Potency, µM (highest dose often 114 µM), for the others: at the highest dose activity change, negative = inhibition, usual class: inhibitors; AlphaScreen HP1-beta / biotin-H3K9me3 peptide binding; P83916; further: nearly all actives have a fitted effect of over 70% in size
# Target sequence (P83916 whole entry, looked up): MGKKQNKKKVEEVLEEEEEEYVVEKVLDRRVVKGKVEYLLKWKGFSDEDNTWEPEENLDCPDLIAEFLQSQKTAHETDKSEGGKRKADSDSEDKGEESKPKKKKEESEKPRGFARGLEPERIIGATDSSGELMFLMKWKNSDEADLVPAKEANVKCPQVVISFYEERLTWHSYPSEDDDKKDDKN
#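 HP1-beta protein (50 nM final) preincubated 30 min at room temperature with biotinylated H3(1-18)K9me3 peptide (50 nM) in PBS pH 7.4, 0.01% Tween-20, then compound added for 30 min. AlphaScreen streptavidin donor/nickel chelate acceptor beads (10 ug/mL final), 30 min dark, luminescence read.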
# Sfp PPTase inh = inhibitors of Bacillus subtilis Sfp phosphopantetheinyl transferase. Biochemical Sfp PPTase activity, qHTS. Potency, µM, inactives show largest response in the series, negative = inhibition, hits mostly inhibitors. actives 3.5% (n = 310,000);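 further: the enzyme is Sfp with the accession as filed and its product quenches rhodamine fluorescence; 0% = enzyme reaction without inhibitor and -100% = no enzyme wells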
#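 Fluorescence-quenching assay: 15 nM Sfp-PPTase preincubated 15 min at room temperature with compound, then 5 uM rhodamine-CoA and 12.5 uM BHQ-2-labelled YbbR peptide added. Fluorescence (ex 525/em 598 nm) read at start and after 30 min; difference gives rate.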
# ALOX12 inh = blocks human arachidonate 12S-lipoxygenase | Potency, µM (doses to about 108 µM), for the others: at the top dose activity change, negative = inhibition, actives largely listed as inhibitors | purified 12hLO, xylenol orange hydroperoxide absorbance | actives 1.1% (n = 580,000) | AID 1671190; further: on the % scale 0 is the no-effect control and ±100 the full control effect
#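 Purified human 12hLO at 150 nM in 25 mM Hepes, 0.01% Triton X-100, pH 7.0, preincubated 15 min at room temperature with compound. Reaction started with 40 uM arachidonic acid, 30 min at room temperature. Hydroperoxide measured by Fe-xylenol orange, 573/405 nm absorbance ratio.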
# JMJD2A Tudor inh = inhibitors of human JMJD2A Tudor domain. Potency, µM (series often up to 114 µM), for the others: at the top dose activity change, negative = inhibition, hits mostly inhibitors. AlphaScreen JMJD2A-Tudor / H3K4me3 peptide binding. actives 4.4% (n = 390,000). O75164; further: on the % scale 0 is the no-effect control and ±100 the full control effect; nearly all actives have a fitted effect of over 50% in size
# BAZ2B block = blocks human BAZ2B. actives 4.4% (n = 360,000). AlphaScreen BAZ2B-H3K14Ac peptide displacement. Potency, µM (doses to about 114 µM), without a hit: at the highest dose activity change, negative = inhibition, actives largely listed as inhibitors; further: on the % scale 0 is the no-effect control and ±100 the full control effect; nearly all actives have a fitted effect of over 60% in size
#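 BAZ2B 50 nM plus b-H3(5-23)K14Ac 50 nM, PBS pH 7.4/0.01% Tween-20, 30 min RT; compound added (max 110 uM), 30 min RT; streptavidin donor/Ni-chelate acceptor beads 10 ug/mL final, 20 min dark; AlphaScreen read.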
# * = called active by the depositor; ? = inconclusive; / = no result given; ! = not active in a repeat; [ ] = another dose, or the depositor's remark. The call rests on the fitted dose curve; in most records, active means well fitted curve in the direction sought with a large enough effect; inconclusive means small, poorly fitted or top-dose-only effect, or another doubt; inactive means no such curve, though single readings can be large; an effect the other way counts as inactive or inconclusive. Potency means the concentration at half of the fitted maximal effect.
SMILES,G9a block,HP1b chromo inh,Sfp PPTase inh,ALOX12 inh,JMJD2A Tudor inh,BAZ2B block
O=C1NC(=O)C(Cc2ccccc2)(Cc2ccccc2)C(=O)N1Cc1ccccc1,/,30%,/,-11%,-13%,/
Nc1ncnc2c1ncn2[C@@H]1O[C@H](COP(=O)(O)OP(=O)(O)OP(=O)(O)O)[C@@H](O)[C@H]1O,35%[59 µM],27%,5%,-22%,?,8%
CC(C)c1ccc(C(O)P(=O)(OCc2ccccc2)c2ccc(N(C)C)cc2)cc1 (stereo not given),6%,-3%,6%,?,?,?
Cc1cc(=O)[nH]c(SCc2nc3ccccc3c(=O)n2-c2ccccc2C)n1,-3%,39%,-6%,?,-5%[57.1 µM],-17%
O=c1[nH]c(=S)[nH]c(O)c1/C=C1/C=c2ccccc2=N1,/,45%,-19%,7%,?,?
Nc1cccc(-c2cn(C[C@H]3CC4CCN3C[C@@H]4C(=O)Nc3ccccc3)nn2)c1 (stereo not given in full),/,/,/,85%[176 µM],/,/
CN1C(=O)/C(=C\N2CCc3ccccc32)C(=O)NC1=S,?,-2%,35µM*,-22%,?,-8%
O=c1c2cc(N3CCOCC3)ccc2[nH]c(=S)n1Cc1ccc(Cl)cc1,24%,48%,16µM*,-6%,9%,-18%
O=c1c2cc([N+](=O)[O-])ccc2nc(CN2CCOCC2)n1-c1ccccc1F,2.8µM*,/,22µM*,/,/,-36%
COc1ccccc1-n1c(-c2ccco2)n[nH]c1=S,22µM*,28%,-24%,-29%,22µM*,-1%
COc1cccc(N2C(=O)NC(=O)/C(=C/c3ccc4c(c3)Cc3ccccc3-4)C2=O)c1,7.1µM*,43%,56µM*,?,56µM*,45µM*
C=CCNC(=O)NC[C@H]1C[C@@H]2CCN1C[C@@H]2c1cc(C(CC)CC)nc(-c2ccncc2)n1,/,/,/,27%,/,/
CN(C)c1ccc(/C=C2/C(=O)NC(=O)N(Cc3ccco3)C2=O)cc1,?,-7%,-19%,-29%,-35%,-31%
COc1ccc(CCNCc2cccc(C(F)(F)F)c2)cc1OC,11µM*,-7%,-14%,-25%,45µM*,50µM*
CCCC1(CCC)C(=O)NC(=Nc2ccccc2)NC1=O,-3%,11%,18%,-15%,0%,9%
O=C1CO[C@H]2CN(Cc3ncc[nH]3)C[C@H]2N1Cc1ccncc1,/,/,/,86%[176 µM],/,/
CCOP(=O)(Cc1ccc(C(=O)CC)o1)OCC,-2%,2%,16%,-4%,-8%,-13%
CCOc1cccc(CNCCc2c(C)[nH]c3ccc(OC(F)(F)F)cc23)c1O,10µM*,?,?,40µM*,40µM*,35µM*
CC[n+]1c(/C=C/C=C/c2ccc(N(C)C)cc2)sc2ccccc21,40µM*,?,?,?,50µM*,35µM*
COCCC(=O)Nc1ccc2n(c1=O)C[C@H]1C[C@@H]2CN(CCCc2ccccc2)C1,/,/,/,21%[176 µM],/,/
CCNC(=O)NC[C@H]1C[C@@H]2CCN1C[C@@H]2c1cc(-c2ccccc2)nn1C,/,/,/,18%[176 µM],/,/
Cc1ccc(C)c(NC(=O)CN2C(=O)CN=C(c3ccc(F)cc3)c3c2sc(C)c3C)c1,/,/,/,-6%,/,/
COc1cc2c(cc1CCc1ccccc1)N(C(=O)[C@@H]1CCCO1)CC21CCN(C(C)=O)CC1,/,/,/,11%,/,/
C1CC2CCC1CNC2,/,/,/,53%,/,/
C[C@@H]1O[C@H](C[N+](C)(C)C)C[C@H]1O,16µM*!,/,/,-3%,/,/
SMILES,G9a block,HP1b chromo inh,Sfp PPTase inh,ALOX12 inh,JMJD2A Tudor inh,BAZ2B block
CN1CCN(C(=S)c2ccc([N+](=O)[O-])cc2)CC1,10µM*,?,13µM*,?,?,7%
CC(C)c1ccc(N2C(=O)NC(=O)/C(=C\c3cnc(-c4ccccc4)nc3)C2=O)cc1,?,?,45µM*,?,-12%[11.4 µM],-29%
c1ccc(CCNCc2ccccc2)cc1,6%,15%,-5%,-2%,-9%,3%
Cc1ccc(N2C(=O)/C(=C/c3ccc(CN(CCC#N)S(C)(=O)=O)o3)C(=O)NC2=S)cc1,7.9µM*,50µM*,20µM*,/,18µM*,50µM*
COc1ccc(C(=O)NC(=S)NNC(=O)c2cccnc2)cc1,?,18%,6%,?,-9%,13%
O=C1OC(c2ccc([N+](=O)[O-])cc2)=N/C1=C/N1CC2CC(C1)c1cccc(=O)n1C2 (stereo not given),79µM*,17%,22%,0%,1%,-23%
Fc1ccccc1CN1CCN(c2ccc(Cl)cc2)CC1,19%[2.33 µM],28%,10%,3%,-7%,-1%
CCC1(O)C(=O)OCc2c1cc1n(c2=O)Cc2cc3cc(O)ccc3nc2-1 (stereo not given),/,-14%,/,14%,?,/
CCOc1ccc(CN(CCc2ccc3c(c2)OCO3)Cc2cccc(C)c2)cc1,0.89µM*,?,/,?,22µM*,?
CN(N)N=Nc1nc2c([nH]1)c(=O)n(C)c(=O)n2C,2.2µM*,17%,18µM*,?,79µM*,-18%
CC[C@H]1CN2CC[C@H]1C[C@@H]2CN(Cc1cccs1)Cc1cccs1,/,/,/,45%[176 µM],/,/
Cc1cccc(-n2c(-c3ccco3)nc3ccccc3c2=O)c1C,?,18%,11%,1%,-17%,1%
C=CCN1C[C@@H]2CN(S(=O)(=O)c3cccnc3)C[C@]2(C(=O)O)C1,/,/,/,54%,/,/
Cc1ccc2nsnc2c1NS(=O)(=O)c1c(C)ccc2nsnc12,50µM*,20%,-9%,?,-27%,?
O=C1Nc2ccccc2Sc2ccccc21,20%,37%,-2%,?,-9%,-12%
COc1ccc(S(=O)(=O)N2Cc3cnnn3-c3ccccc3C2C#N)cc1 (stereo not given),/,44%,/,-10%,-28%,/
COc1ccc(-c2cc([C@H]3CN4CC[C@H]3C[C@@H]4CNC(=O)c3ccc4c(c3)OCO4)n(C)n2)cc1,/,/,/,11%,/,/
O=C1NS(=O)c2cc([N+](=O)[O-])cc([N+](=O)[O-])c21 (stereo not given),/,44%,18µM*,-14%,-14%,?
CC1CCN(CC(=O)c2ccccc2Cl)CC1,?,12%,5%,-20%,?,-9%
O=C(Nc1nn[nH]n1)c1cccc([N+](=O)[O-])c1,25µM*,20%,-27%,-9%,22µM*,79µM*
COc1ccc(OC)c(C2=NOC(C(=O)N3CCC4(CC3)OCCO4)C2)c1 (stereo not given),-2%[12.7 µM],-1%,1%,-4%,25µM*,7%
COCCN1CCC(O)C2CCCCC21 (stereo not given),/,/,/,-15%,/,/
COc1cc(CN2CCN(C(=O)COc3ccc4ccccc4c3)CC2)cc(OC)c1O,/,/,/,1.6µM*,/,/
S=c1[nH]nc(C2CC2)n1Cc1ccco1,2.5µM*,8%,-16%,?,22µM*,1%
Cc1ccccc1-n1c(Cn2cnc3c(N)ncnc32)nc2cccc(C)c2c1=O,/,/,/,-3%[57.4 µM],/,/
C=C(C)Cn1c(-c2cccc([N+](=O)[O-])c2)n[nH]c1=S,13µM*,11%,-15%,?,8.9µM*,-16%

# Source: PubChem
